PubChem BioAssay (Tox21)
Records with an inconclusive call do not appear. Activity calls are given as the source filed them. Unless noted, calls come from the whole dose curve; as a rule, active = well fitted curve in the direction sought with a large enough effect in the repeat runs; inconclusive = weak or mixed curves; inactive = no such curve, though single readings can be large; an effect the other way counts as inactive or inconclusive.

Experiments:
[1] = biological target: Progesterone receptor (Homo sapiens) (UniProt P06401); assay: qHTS assay to identify small molecule antagonists of the progesterone receptor (PR) signaling pathway (AID 1346795; active = well fitted inhibition curve with a large enough effect in the signal ratio in the repeat runs, not every such curve was filed as active; the % refers to the signal ratio)
Sequence of Progesterone receptor (Homo sapiens) (P06401 whole entry, looked up): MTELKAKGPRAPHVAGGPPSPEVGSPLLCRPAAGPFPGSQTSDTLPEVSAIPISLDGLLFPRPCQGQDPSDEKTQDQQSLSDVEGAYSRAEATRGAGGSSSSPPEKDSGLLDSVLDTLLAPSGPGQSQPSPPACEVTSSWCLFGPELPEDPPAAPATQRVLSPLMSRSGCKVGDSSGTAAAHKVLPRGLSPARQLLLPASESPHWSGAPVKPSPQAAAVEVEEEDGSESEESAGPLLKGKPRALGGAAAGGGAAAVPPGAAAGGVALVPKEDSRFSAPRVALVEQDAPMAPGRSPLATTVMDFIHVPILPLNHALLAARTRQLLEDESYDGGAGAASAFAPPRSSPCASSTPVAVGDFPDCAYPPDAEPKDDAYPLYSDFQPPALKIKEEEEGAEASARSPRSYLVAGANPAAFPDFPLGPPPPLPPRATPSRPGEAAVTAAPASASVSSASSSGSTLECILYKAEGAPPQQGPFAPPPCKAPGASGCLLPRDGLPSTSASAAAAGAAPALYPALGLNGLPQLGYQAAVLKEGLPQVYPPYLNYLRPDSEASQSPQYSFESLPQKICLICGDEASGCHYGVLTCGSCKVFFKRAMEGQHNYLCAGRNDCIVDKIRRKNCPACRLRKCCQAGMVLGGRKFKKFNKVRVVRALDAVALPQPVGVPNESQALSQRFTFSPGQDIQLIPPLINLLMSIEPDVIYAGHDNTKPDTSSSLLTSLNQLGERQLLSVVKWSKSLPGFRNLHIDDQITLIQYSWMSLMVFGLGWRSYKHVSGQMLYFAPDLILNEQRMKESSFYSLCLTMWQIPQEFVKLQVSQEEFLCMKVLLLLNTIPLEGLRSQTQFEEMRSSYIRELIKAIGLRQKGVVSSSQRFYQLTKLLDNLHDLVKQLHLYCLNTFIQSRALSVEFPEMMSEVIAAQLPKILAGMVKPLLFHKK
Method in brief: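 In HEK293T cells bearing the PR-UAS-bla reporter, compound effects on promegestone-driven (1 nM) beta-lactamase expression are assessed after 16 hr using a fluorescent FRET substrate incubated 2 hr at room temperature.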

[2] = qHTS assay to identify small molecule antagonists of the progesterone receptor (PR) signaling pathway - cell viability counter screen (AID 1346798); note: series mostly up to about 92 µM; nearly all actives have a fitted effect of over 50% in size
Method in brief: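 Following a 4 hr attachment, PR-UAS-bla HEK293T cells in charcoal-stripped FBS medium were exposed to compounds with R5020 for 16 hr; CellTiter-Glo was added and luminescence read after 30 min at room temperature.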

[3] = qHTS assay to identify small molecule agonists of the progesterone receptor (PR) signaling pathway - cell viability counter screen (AID 1346799; calls by dose curve; note: nearly all actives have a fitted effect of over 45% in size)
Method in brief: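 Here, 3,000 PR-UAS-bla HEK293T cells per well were treated with compounds for 16 hr after a 6 hr preincubation at 37C and 5% CO2; cell viability is the CellTiter-Glo luminescence signal.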

[4] = qHTS assay to identify small molecule antagonists of the TGF-beta/Smad signaling pathway - cell viability counter screen (AID 1346824); note: nearly all actives have a fitted effect of over 50% in size
Method in brief: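 SBE-bla HEK 293T cells, incubated overnight, then compound plus 0.25 ng/mL TGF-beta1 (stock added) for 5 hr at 37 C. Viability was read in the same wells by CellTiter-Glo luminescence after 30 min at room temperature.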

[5] = qHTS assay to identify small molecule agonists of the TGF-beta/Smad signaling pathway - cell viability counter screen (AID 1346829); note: top concentration of the series differs between compounds; nearly all actives have a fitted effect of over 45% in size
Method in brief: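 Here the cytotoxicity of library compounds is measured in SBE-bla HEK 293T cells treated for 5 hr, using CellTiter-Glo added to wells already read for the beta-lactamase reporter.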

[6] = qHTS assay to identify small molecule agonists of the TGF-beta/Smad signaling pathway (AID 1346859; active = well fitted activation curve with a large enough effect in the signal ratio in the repeat runs, not every such curve was filed as active; the % refers to the signal ratio; note: series mostly up to about 77 µM)
Method in brief: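 Each well held 4,000 SBE-bla HEK 293T cells incubated overnight before compound addition; 5 hr later the cleavable FRET substrate went on for 2 hr at room temperature, and fluorescence was read at two emissions.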

[7] = biological target: Thyrotropin-releasing hormone receptor (Homo sapiens) (UniProt P34981); assay: qHTS assay to identify small molecule antagonists of the thyrotropin-releasing hormone receptor (TRHR) signaling pathway (AID 1346877; active = well fitted inhibition curve with a large enough effect in the repeat runs, not every such curve was filed as active; note: series mostly up to about 51 µM)
Sequence of Thyrotropin-releasing hormone receptor (Homo sapiens) (P34981 whole entry, looked up): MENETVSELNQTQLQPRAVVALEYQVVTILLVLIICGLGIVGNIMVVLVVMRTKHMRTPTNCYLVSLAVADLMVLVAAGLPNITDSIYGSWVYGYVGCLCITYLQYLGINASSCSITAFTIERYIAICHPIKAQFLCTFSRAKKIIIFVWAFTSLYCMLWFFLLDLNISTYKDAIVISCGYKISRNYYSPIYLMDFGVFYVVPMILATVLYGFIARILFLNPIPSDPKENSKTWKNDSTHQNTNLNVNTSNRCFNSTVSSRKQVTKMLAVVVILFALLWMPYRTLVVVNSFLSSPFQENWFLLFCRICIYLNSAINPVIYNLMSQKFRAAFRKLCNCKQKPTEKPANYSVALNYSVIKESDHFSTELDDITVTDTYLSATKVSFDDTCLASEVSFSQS
Method in brief: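 Calcium signal in dye-loaded TRHR/HEK293 cells; compounds added 5 min before TRH (1 nM final); fluorescence monitored 3 min at 1 s steps.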

[8] = biological target: Thyrotropin-releasing hormone receptor (Homo sapiens) (UniProt P34981); assay: qHTS assay to identify small molecule agonists of the thyrotropin-releasing hormone receptor (TRHR) signaling pathway (AID 1346891; calls by dose curve; note: series mostly up to about 58 µM)
Method in brief: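 Screening of agonists relied on calcium signalling in HEK293 cells expressing human TRHR: dye loading 2 h at 37 °C preceded compound addition and a 3-min fluorescence time course.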

[9] = Human pregnane X receptor (PXR) small molecule agonists, qHTS cell viability counter screen (AID 1346977); note: nearly all actives have a fitted effect of over 50% in size
Method in brief: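 Tox21 qHTS format; PXR-Luc HepG2, 2,000/well, charcoal-stripped FBS 5%. Cpd exposure 24hr. Read: CellTiter-Fluor fluorescence, multiplexed with luciferase.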

[10] = Caspase-3/7 induction in HepG2 cells by small molecules, qHTS assay (AID 1346978); note: nearly all actives have a fitted effect of over 15% in size
Method in brief: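 Wild-type HepG2 cells, 2,000/well, settled 5 hr at 37 C and 5% CO2, then compound-treated for 17 hr; caspase-3/7 activity read by luminescent Caspase-Glo 3/7 after 30 min at room temperature.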

[11] = Caspase-3/7 induction in CHO-K1 cells by small molecules, qHTS cell viability counter screen (AID 1346979); note: nearly all actives have a fitted effect of over 35% in size
Method in brief: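 CellTiter-Fluor viability check, qHTS format: wild-type CHO-K1, 16hr compound treatment, 1hr reagent incubation, fluorescence read.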

[12] = Caspase-3/7 induction in CHO-K1 cells by small molecules, qHTS assay (AID 1346980); note: nearly all actives have a fitted effect of over 15% in size
Method in brief: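 Wild-type CHO-K1 cells exposed to compounds for 17hr at 37 C, 5% CO2. Caspase-3/7 activity then measured by Caspase-Glo 3/7 luminescence after 30min at room temperature.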

[13] = Caspase-3/7 induction in HepG2 cells by small molecules, qHTS cell viability counter screen (AID 1346981); note: series mostly up to about 92 µM; nearly all actives have a fitted effect of over 30% in size
Method in brief: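 After a 5-hr attachment period at 37 C and 5% CO2, wild-type HepG2 cells received compounds in DMSO. Sixteen hours later CellTiter-Fluor was dispensed and the fluorescent signal quantified after a further hour.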

[14] = biological target: Nuclear receptor subfamily 1 group I member 2 (Homo sapiens) (UniProt O75469); assay: Human pregnane X receptor (PXR) small molecule agonists, qHTS assay (AID 1346982); note: nearly all actives have a fitted effect of over 35% in size
Sequence of Nuclear receptor subfamily 1 group I member 2 (Homo sapiens) (O75469 whole entry, looked up): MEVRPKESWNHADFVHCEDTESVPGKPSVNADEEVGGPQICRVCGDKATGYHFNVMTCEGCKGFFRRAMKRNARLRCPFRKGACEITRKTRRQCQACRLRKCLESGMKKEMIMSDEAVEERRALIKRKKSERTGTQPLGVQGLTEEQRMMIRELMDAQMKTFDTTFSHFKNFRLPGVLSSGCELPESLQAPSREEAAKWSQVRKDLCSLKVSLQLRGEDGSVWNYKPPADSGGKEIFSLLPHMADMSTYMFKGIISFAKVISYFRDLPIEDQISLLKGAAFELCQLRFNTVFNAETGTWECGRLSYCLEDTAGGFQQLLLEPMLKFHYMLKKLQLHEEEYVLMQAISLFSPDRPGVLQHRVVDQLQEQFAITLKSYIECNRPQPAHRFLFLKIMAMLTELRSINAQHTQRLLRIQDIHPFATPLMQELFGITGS
Method in brief: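 Tox21 qHTS; PXR-Luc HepG2; compounds pinned from DMSO; 24 hr, 37 C; ONE-Glo luciferase detection, 30 min room temperature.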

[15] = biological target: Acetylcholinesterase (Homo sapiens) (UniProt P22303); assay: Acetylcholinesterase (AChE) small molecule antagonists: colormetric cell-based qHTS assay (AID 1347395; calls by dose curve; note: nearly all actives have a fitted effect of over 30% in size)
Sequence of Acetylcholinesterase (Homo sapiens) (P22303 whole entry, looked up): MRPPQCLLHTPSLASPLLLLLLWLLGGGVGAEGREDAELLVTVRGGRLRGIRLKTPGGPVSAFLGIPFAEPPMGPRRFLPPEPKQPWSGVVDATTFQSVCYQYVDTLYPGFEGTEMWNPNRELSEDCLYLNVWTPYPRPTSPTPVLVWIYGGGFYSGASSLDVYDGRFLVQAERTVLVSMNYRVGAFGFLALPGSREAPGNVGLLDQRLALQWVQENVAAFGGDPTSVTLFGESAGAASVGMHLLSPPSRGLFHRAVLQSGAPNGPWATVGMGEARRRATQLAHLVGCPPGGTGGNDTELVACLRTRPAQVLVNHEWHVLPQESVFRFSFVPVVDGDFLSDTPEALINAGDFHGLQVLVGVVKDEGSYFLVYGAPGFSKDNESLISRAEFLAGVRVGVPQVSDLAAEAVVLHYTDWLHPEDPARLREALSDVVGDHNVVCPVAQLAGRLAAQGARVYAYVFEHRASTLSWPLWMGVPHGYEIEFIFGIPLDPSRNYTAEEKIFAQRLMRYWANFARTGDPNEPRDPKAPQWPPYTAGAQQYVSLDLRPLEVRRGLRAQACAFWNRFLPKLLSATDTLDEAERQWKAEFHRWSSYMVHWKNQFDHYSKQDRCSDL
Method in brief: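 AChE inhibition read colorimetrically via DTNB–thiocholine in SH-SY5Y cells. Compound 30 min, substrate 90 min, both 37 C.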

[16] = biological target: Acetylcholinesterase (Homo sapiens) (UniProt P22303); assay: Acetylcholinesterase (AChE) small molecule antagonists: enzyme-based qHTS assay (AID 1347397; calls by dose curve; note: nearly all actives have a fitted effect of over 55% in size); conditions: Potency: AChE enzyme activity inhibition; outcome: AChE enzyme activity inhibition
Method in brief: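 In this quantitative HTS, compounds from the Tox21 10K collection were preincubated 30 min at ambient temperature with recombinant human AChE dispensed at 50 mU/mL. Hydrolysis of acetylthiocholine was then followed for 10 min by DTNB colour development.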

[17] = biological target: Acetylcholinesterase (Homo sapiens) (UniProt P22303); assay: Acetylcholinesterase (AChE) small molecule antagonists: fluorescence cell-based qHTS assay (AID 1347398; calls by dose curve; note: nearly all actives have a fitted effect of over 50% in size); conditions: Potency: AChE activity; outcome: AChE activity
Method in brief: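 Cells (SH-SY5Y) attached overnight, were dosed with compound or DMSO vehicle for 30 min at 37 C, and then incubated 40 min at room temperature with acetylthiocholine and Thiolite Green; green fluorescence indexed AChE activity.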

[18] = biological target: Nuclear receptor subfamily 1 group I member 2 (Rattus norvegicus) (UniProt Q9R1A7); assay: Rat pregnane X receptor (rPXR) activation by small molecules, qHTS assay (AID 1346983); conditions: rPXR luciferase reporter cells, One-Glo luminescence, 24 h; hits give high values; note: nearly all actives have a fitted effect of over 20% in size
Sequence of Nuclear receptor subfamily 1 group I member 2 (Rattus norvegicus) (Q9R1A7 whole entry, looked up): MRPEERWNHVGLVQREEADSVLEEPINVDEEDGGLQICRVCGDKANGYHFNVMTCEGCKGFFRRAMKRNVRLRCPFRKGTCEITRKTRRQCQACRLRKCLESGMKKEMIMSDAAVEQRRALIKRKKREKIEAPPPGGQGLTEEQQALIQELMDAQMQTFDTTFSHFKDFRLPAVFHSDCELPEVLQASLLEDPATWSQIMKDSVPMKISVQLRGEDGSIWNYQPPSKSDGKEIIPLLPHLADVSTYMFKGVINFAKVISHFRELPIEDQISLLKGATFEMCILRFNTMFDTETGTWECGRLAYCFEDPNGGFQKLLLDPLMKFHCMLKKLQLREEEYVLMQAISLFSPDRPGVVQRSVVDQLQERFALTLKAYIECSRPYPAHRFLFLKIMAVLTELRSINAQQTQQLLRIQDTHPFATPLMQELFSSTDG
Method in brief: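 Cell-based rPXR activation assay: rPXR cells, 2,000 per well, rested 5hr at 37 C, then exposed to compounds in DMSO for 24 hr at 37 C. Luciferase activity read by One-Glo luminescence after 30 min at room temperature.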

[19] = biological target: Nuclear receptor subfamily 1 group I member 2 (Homo sapiens) (UniProt O75469); assay: CYP3A4 induction through human pregnane X receptor (PXR) by small molecules, qHTS assay (AID 1346984); note: nearly all actives have a fitted effect of over 40% in size
Method in brief: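 Cells (DPX-2; HepG2 with PXR element plus CYP3A4-promoter luciferase) settled 5hr, then were treated 24hr at 37C. A 3hr, 3uM-final Luciferin-IPA step preceded luminescence measurement with One-Glo.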

[20] = biological target: Nuclear receptor subfamily 1 group I member 2 (Homo sapiens) (UniProt O75469); assay: Human pregnane X receptor (PXR) activation by small molecules, qHTS assay (AID 1346985); note: nearly all actives have a fitted effect of over 40% in size
Method in brief: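 DPX-2 cells (HepG2 co-transfected with a PXR response element and a CYP3A4-promoter luciferase construct) were seeded at 2,000 per well, rested 5 hr at 37C, then exposed to DMSO-dissolved compounds for 24 hr. Activation was read as luciferase luminescence.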
% is set by controls: 0 for no effect and ±100 for the full control effect.

O=C(Cc1ccccc1)OCCc1ccccc1
inactive: Potency [1] | Potency [2] | Potency [3] | Potency [4] | Potency [5] | outcome [6] | Potency [7] | outcome [8] | Potency [9] | Potency [10] | Potency [11] | Potency [12] | Potency [13] | Potency [14] | Potency [15] | Potency [16] | Potency [17]

CCCCCCCCCCCCN=C(N)N
inactive: activity change, negative = inhibition [1] 1.76% [at 3.27 µM] | activity change, negative = cytotoxicity [2] 1.32% [at 3.27 µM] | activity change, negative = cytotoxicity [3] 0.561% [at 3.27 µM] | viability change, negative = cytotoxic [4] -21.8% [at 2.72 µM] | activity change, negative = cytotoxicity [5] -9.54% [at 2.72 µM] | activation [6] 1.13% [at 2.72 µM] | activity, negative = inhibition [7] 1.26% [at 1.81 µM] | activation [8] 0.32% [at 2.04 µM] | activity change, negative = cytotoxicity [9] 1.51% [at 3.27 µM] | caspase activation [10] -1.34% [at 3.27 µM] | activity change, negative = cytotoxicity [11] -4.73% [at 3.27 µM] | caspase-3/7 activation [12] -1.72% [at 3.27 µM] | activity change, negative = cytotoxicity [13] -9.99% [at 3.27 µM] | activation [14] 13.3% [at 3.27 µM] | activity, negative = inhibition [15] -5.91% [at 4.07 µM] | activity change, negative = inhibition [16] -1.29% [at 4.07 µM] | activity change, negative = inhibition [17] -10.7% [at 3.98 µM]

CCCC[N+]1(C)[C@@H]2CC(OC(=O)[C@H](CO)c3ccccc3)C[C@H]1[C@@H]1O[C@@H]12 (stereo partly drawn)
inactive: Potency [1] | Potency [2] | Potency [3] | Potency [5] | outcome [6] | Potency [7] | outcome [8] | Potency [9] | Potency [10] | Potency [11] | Potency [12] | Potency [14] | max activation [18] -0.805% | outcome [19] | Potency [20] | Potency [15] | Potency [16] | Potency [17]

O=C(N[C@H]1CN2CCC1CC2)c1ccc2c(c1)OCCO2
inactive: Potency [1] | Potency [2] | Potency [3] | Potency [5] | outcome [6] | outcome [8] | Potency [9] | Potency [10] | Potency [11] | Potency [12] | Potency [14] | Potency [16]

Cc1ccc(N)c(C)c1
inactive: Potency [1] | Potency [2] | Potency [3] | Potency [4] | Potency [5] | outcome [6] | outcome [8] | Potency [9] | Potency [11] | Potency [12] | Potency [13] | Potency [14]

CN[C@@H](C)[C@H](O)c1ccccc1
inactive: Potency [1] | Potency [2] | Potency [3] | Potency [5] | outcome [6] | Potency [7] | outcome [8] | Potency [9] | Potency [10] | Potency [11] | Potency [13] | max activation [18] -0.788% | outcome [19] | Potency [20] | Potency [15] | Potency [16] | Potency [17]

O=[N+]([O-])c1cc(Cl)c(Cl)cc1Cl
inactive: Potency [1] | Potency [2] | Potency [3] | Potency [4] | Potency [5] | outcome [6] | Potency [9] | Potency [10] | Potency [11] | Potency [12] | Potency [14] | Potency [15] | Potency [16] | Potency [17]

OCC1CO1 (stereo not drawn)
inactive: Potency [1] | Potency [2] | Potency [3] | Potency [4] | Potency [5] | outcome [6] | Potency [9] | Potency [10] | Potency [11] | Potency [13] | Potency [14] | Potency [15] | Potency [16] | Potency [17]

Nc1cc(Cl)cc(C(=O)O)c1Cl
inactive: Potency [1] | Potency [2] | Potency [3] | Potency [5] | outcome [6] | Potency [7] | outcome [8] | Potency [9] | Potency [11] | Potency [15] | Potency [16] | Potency [17]
